Parameters in all cases: scale not given: direction of the effect not stated beside the values
The target in assay [1] is Protein translocase subunit SecA (Escherichia coli (strain K12)) (UniProt P10408). The assay can be described thus: Assay to Identify E. coli SecA ATPase Inhibitors. Type of assay: functional. The following applies: 30 µM.
Assay [2] concerns the target T1, Ubiquitin-activating enzyme e1, putative (Leishmania donovani (strain BPK282A1)) (UniProt E9BSI1).
T1 sequence (whole entry): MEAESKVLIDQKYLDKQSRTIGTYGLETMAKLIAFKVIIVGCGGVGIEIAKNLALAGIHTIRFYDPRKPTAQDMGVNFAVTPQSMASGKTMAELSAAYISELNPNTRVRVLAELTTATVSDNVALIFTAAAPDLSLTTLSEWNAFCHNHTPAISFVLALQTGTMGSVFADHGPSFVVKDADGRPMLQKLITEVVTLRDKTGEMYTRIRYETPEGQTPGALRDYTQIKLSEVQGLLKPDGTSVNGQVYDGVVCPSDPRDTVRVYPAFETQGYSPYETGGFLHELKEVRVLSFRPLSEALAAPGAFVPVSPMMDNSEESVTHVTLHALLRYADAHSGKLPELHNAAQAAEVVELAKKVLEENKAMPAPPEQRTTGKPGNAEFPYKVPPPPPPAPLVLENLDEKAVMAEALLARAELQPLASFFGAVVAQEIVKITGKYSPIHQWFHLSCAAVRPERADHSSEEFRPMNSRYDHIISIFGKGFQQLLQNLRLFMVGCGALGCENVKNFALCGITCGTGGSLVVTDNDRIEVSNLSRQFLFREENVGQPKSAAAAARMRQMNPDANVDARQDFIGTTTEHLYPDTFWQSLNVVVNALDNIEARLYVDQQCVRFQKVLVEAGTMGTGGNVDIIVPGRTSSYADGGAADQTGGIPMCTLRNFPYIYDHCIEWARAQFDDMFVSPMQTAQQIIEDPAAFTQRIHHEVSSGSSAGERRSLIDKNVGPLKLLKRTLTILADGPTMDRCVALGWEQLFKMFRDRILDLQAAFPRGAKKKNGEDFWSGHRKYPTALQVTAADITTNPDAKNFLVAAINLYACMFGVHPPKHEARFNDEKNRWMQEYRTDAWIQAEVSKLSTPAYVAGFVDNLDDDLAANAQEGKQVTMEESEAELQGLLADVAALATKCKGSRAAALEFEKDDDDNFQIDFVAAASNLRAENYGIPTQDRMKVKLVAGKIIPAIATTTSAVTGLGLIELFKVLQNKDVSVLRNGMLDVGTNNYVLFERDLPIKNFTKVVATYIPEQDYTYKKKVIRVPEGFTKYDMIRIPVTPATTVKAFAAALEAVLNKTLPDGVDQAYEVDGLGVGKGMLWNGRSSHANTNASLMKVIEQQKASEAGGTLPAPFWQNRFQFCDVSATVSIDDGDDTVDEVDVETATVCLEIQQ
The experiment in a line: Leishmania donovani Ubiquitin Activating Enzyme (LdE1). Type of assay: functional. The following applies: 30 µM.

The target of assay [3] is AMP-activated protein kinase, AMPK (Homo sapiens) (UniProt P54646+O43741+P54619+Q9UGJ0+Q9Y478+Q13131+Q9UGI9). The experiment in a line: AMP-dependent Kinase enzyme assay. An in vitro enzyme assay that detects ADP turnover that is directly proportional to AMPK activity. This uses naive AMPK that is activated during the assay with MK-8722. Type of assay: functional. The following applies: 30 µM.

The target in assay [4] is Sialic acid-binding Ig-like lectin 9 (Homo sapiens) (UniProt Q9Y336). The assay can be described thus: Hs-Siglec9 ALPHAscreen SOP 20170721. The following applies: 10 µM.
Chain of Sialic acid-binding Ig-like lectin 9 (Homo sapiens) (Q9Y336 whole entry): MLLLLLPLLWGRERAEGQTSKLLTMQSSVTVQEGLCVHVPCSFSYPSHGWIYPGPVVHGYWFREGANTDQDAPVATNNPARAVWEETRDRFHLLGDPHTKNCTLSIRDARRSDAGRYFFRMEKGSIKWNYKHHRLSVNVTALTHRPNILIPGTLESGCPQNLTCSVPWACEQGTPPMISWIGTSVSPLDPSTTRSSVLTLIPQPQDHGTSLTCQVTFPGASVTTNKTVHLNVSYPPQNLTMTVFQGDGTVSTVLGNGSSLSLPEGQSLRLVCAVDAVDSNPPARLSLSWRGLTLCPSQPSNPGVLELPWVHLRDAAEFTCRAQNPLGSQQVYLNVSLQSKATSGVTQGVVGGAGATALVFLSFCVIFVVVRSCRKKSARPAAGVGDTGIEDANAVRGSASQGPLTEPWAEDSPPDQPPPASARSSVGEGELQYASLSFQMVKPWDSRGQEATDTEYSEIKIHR
Another assay deals with Trypanosoma cruzi. The experiment in a line: Trypanosoma cruzi phosphomannomutase and mannose-1-phosphate guanylyltransferase assay. Type of assay: functional. The following applies: 10 µM.
The target in assay [5] is T2, Arginase-2, mitochondrial (Homo sapiens) (UniProt P78540).
T2 sequence (whole entry): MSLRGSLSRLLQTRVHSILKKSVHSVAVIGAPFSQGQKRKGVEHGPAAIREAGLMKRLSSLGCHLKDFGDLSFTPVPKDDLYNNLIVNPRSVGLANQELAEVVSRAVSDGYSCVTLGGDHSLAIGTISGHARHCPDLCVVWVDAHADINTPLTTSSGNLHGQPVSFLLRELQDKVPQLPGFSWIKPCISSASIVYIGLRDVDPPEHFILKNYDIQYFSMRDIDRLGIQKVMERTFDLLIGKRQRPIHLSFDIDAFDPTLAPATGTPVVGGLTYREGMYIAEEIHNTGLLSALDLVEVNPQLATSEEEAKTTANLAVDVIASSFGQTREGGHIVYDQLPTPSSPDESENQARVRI
The experiment in a line: in vitro enzyme assay to detect the production of urea directly proportional to the activity of Arginase II. Further: in the data most compounds retested in dose-response had high values. Type of assay: functional. The conditions noted are these: 33.3 µM.

Assay [6] addresses T3, Proteasome subunit beta (Trypanosoma cruzi) (UniProt O96673).
T3 sequence (whole entry): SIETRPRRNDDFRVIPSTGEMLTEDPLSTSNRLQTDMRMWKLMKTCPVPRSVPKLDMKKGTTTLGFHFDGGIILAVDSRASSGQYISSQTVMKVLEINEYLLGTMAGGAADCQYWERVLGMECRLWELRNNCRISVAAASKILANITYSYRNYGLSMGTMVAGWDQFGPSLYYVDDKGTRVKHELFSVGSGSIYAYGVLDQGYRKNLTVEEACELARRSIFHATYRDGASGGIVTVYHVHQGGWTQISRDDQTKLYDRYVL
The assay can be described thus: Trypanosoma cruzi proteasome chymotrypsin-like activity (TcProtChymo) assay. Further: in the data most compounds retested in dose-response had high values. Type of assay: functional. The conditions noted are these: 9.37 µM.

The species entered for another assay is Homo sapiens. The experiment in a line: To identify inhibition of the IFN signalling (Jak-Stat) pathway via expression of an eGFP reporter gene under the control of an IFN-stimulated response element (ISRE) containing MxA promoter. Type of assay: functional. The following applies: 30 µM. On the technique in general: A reporter such as luciferase makes a cellular process visible.

The target of assay [7] is T4, Tyrosyl-tRNA synthetase, putative (Trypanosoma cruzi (strain CL Brener)) (UniProt Q4DSP6).
T4 sequence (whole entry): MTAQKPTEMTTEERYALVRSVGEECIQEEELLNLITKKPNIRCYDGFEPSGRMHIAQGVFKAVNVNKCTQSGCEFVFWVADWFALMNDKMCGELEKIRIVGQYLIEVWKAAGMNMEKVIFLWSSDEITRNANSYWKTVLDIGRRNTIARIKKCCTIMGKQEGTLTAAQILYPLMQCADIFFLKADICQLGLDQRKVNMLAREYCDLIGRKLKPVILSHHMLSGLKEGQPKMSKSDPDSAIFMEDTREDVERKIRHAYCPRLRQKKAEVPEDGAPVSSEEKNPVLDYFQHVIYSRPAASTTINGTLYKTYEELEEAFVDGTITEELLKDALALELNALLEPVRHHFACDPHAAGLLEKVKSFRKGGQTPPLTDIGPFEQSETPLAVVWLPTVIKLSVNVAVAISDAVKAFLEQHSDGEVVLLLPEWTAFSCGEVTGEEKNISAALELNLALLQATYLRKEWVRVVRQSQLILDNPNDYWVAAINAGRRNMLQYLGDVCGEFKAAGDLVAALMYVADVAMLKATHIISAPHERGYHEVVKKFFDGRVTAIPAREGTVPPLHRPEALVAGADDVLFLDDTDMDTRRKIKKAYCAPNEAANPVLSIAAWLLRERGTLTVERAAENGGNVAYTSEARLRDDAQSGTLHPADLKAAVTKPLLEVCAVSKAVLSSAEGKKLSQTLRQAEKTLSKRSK
The experiment in a line: Trypanosoma cruzi tyrosyl tRNA synthetase (TcYRS) _High Tyrosine SOP. Further: in the data most compounds retested in dose-response had high values. Type of assay: functional. The following applies: 30 µM.

Assay [8] deals with T4, Tyrosyl-tRNA synthetase, putative (Trypanosoma cruzi (strain CL Brener)). The assay can be described thus: Trypanosoma cruzi tyrosyl tRNA synthetase (TcYRS) SOP. Type of assay: functional. The conditions noted are these: 30 µM.
The target in assay [9] is Chromo domain-containing protein 1 (Saccharomyces cerevisiae (strain ATCC 204508 / S288c) (Baker's yeast)) (UniProt P32657). The assay can be described thus: ScCHD-1 Enzyme Inhibition Assay. Further: in the data most compounds retested in dose-response had high values. Type of assay: functional. The conditions noted are these: 30 µM.
Chain of Chromo domain-containing protein 1 (Saccharomyces cerevisiae (strain ATCC 204508 / S288c) (Baker's yeast)) (P32657 whole entry, the tested form may be a part): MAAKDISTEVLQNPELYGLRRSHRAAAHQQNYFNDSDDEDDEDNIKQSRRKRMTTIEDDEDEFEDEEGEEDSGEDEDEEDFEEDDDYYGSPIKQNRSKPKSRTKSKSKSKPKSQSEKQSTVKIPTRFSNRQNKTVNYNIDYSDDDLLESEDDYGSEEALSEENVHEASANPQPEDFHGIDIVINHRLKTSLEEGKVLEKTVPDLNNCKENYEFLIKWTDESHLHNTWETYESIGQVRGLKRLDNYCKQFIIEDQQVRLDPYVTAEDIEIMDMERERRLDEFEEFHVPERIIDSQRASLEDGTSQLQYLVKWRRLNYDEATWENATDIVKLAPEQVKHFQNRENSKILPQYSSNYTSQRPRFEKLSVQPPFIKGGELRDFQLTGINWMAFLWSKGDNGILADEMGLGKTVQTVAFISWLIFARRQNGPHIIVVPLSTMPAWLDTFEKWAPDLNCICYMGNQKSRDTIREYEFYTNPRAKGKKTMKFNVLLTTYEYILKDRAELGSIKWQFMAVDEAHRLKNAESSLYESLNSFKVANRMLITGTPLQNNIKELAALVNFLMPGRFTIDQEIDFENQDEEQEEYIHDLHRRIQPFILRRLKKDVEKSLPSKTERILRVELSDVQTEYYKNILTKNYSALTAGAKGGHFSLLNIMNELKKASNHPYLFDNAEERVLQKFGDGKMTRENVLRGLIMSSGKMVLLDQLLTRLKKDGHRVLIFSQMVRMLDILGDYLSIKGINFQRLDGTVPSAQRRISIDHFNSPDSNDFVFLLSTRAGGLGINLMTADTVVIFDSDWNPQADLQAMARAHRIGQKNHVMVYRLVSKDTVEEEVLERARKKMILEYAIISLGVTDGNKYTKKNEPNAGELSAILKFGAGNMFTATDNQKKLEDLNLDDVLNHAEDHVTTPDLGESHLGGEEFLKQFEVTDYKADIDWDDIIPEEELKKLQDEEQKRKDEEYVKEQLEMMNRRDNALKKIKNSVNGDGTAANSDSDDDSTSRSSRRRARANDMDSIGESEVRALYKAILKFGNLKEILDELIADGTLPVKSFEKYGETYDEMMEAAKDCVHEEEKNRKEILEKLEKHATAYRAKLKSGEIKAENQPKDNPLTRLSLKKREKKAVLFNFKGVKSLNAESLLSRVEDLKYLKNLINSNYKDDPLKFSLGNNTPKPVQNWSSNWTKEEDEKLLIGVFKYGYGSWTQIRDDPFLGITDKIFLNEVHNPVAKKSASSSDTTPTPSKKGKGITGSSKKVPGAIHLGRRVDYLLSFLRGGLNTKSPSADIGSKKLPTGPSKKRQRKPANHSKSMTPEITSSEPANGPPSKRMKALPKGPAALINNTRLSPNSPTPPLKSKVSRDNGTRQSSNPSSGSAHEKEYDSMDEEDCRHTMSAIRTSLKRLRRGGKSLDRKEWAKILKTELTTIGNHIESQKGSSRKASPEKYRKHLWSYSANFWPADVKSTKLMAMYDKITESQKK

For some of these results: Results with a measured potency or affinity are listed apart.

Chain of Protein translocase subunit SecA (Escherichia coli (strain K12)) (P10408 whole entry): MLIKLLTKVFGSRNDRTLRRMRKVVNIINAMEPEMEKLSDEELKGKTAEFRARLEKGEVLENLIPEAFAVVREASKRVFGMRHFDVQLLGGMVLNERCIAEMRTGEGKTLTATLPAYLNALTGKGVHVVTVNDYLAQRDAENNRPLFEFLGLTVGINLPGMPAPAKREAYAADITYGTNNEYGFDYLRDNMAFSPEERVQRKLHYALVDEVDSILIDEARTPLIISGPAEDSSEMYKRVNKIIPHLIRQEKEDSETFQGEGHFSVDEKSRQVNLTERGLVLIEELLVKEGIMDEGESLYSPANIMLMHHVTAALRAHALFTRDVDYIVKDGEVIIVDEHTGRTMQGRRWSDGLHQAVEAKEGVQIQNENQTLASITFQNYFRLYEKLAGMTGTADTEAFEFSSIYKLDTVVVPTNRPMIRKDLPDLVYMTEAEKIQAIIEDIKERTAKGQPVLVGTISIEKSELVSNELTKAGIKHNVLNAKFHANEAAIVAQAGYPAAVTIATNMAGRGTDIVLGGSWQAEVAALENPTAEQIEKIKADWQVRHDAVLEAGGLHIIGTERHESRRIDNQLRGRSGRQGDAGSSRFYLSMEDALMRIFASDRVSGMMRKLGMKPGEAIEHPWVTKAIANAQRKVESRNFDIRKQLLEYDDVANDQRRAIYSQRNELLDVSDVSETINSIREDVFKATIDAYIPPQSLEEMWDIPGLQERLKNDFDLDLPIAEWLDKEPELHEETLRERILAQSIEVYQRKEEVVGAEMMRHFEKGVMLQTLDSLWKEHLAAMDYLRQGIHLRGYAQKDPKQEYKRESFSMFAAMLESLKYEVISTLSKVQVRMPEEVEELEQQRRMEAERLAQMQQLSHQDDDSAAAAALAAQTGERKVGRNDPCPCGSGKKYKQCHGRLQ

As for `O=C(NCC1CCOCC1)[C@H]1C[C@@H]2CCN(Cc3ccncc3)C[C@@H]2O1`, the Percent Effect is -1.48% in assay [1]; -2.67% in [2]; -3.45% in assay [3]; 1.78% in assay [4]; 3.28% in the assay with Trypanosoma cruzi; -1.25% in assay [5]. The Percent Effect in assay [6] was 14%; in the assay filed under Homo sapiens, -16.5%; in assay [7] it was 1.04%; in assay [8] it was 7.5%; in assay [9], -5.98%.

On to `CC(NC(=O)NCCCNS(C)(=O)=O)c1ccncc1` (stereo unspecified), for which the Percent Effect was -4.34% in assay [1]; 6.33% in assay [2]; 4.73% in [3]; 0.18% in [4]; -2.97% in the assay on Trypanosoma cruzi; -1.5% in assay [5]. The Percent Effect is 8.4% in [6]; -9.13% in the assay listed under Homo sapiens; 12.5% in assay [7]; 17.7% in assay [8]; -4.71% in assay [9].

As for `COCc1cnc2n1CCN(C(=O)C1=CCCCC1)C2C` (stereo unspecified), the Percent Effect is 2.94% in assay [1]; 17.3% in [2]; -3.72% in assay [3]; -2.8% in assay [4]; -1.77% in the assay with Trypanosoma cruzi; -16.7% in assay [5]. Also, the Percent Effect was 15.5% in [6]; 33% in the assay listed under Homo sapiens; 3.17% in [7]; 12.8% in assay [8]; -8.38% in assay [9].

For `c1cnc2c(C3CCN(Cc4ccsc4)CC3)n[nH]c2n1`, the Percent Effect in assay [1] was -4.33%; in assay [2], 20.3%; in assay [3], 10.3%; in assay [4] it was -8.48%; in the assay with Trypanosoma cruzi it was 5.14%; in [5] it was -1.62%. Further, the Percent Effect is 17.9% in assay [6]; 18.2% in the assay filed under Homo sapiens; 3.23% in assay [7]; 9.09% in assay [8]; 20.2% in [9].

Regarding `CCOc1cc(C(=O)N2CCCC(c3cc(C(N)=O)[nH]n3)C2)ccn1` (stereo unspecified), the Percent Effect in [1] was -4.21%; in assay [2] it was 10.5%; in assay [3] it was 5.83%; in [4], -2.38%; in the assay on Trypanosoma cruzi, 7.94%; in [5], 0%. Besides, the Percent Effect in assay [6] was 5.5%; in the assay listed under Homo sapiens, -0.364%; in [7] it was 3.45%; in assay [8] it was 16.1%; in assay [9], -0.329%.

For the compound `c1cnn(CC2CCCCN2c2ncnc3sccc23)c1` (stereo unspecified), the Percent Effect in [1] was -7.65%; in assay [2] it was -5.33%; in [3], 0.901%; in assay [4] it was 5.7%; with Trypanosoma cruzi it was -2.63%; in assay [5] it was -1.56%. Also, the Percent Effect was 6.45% in assay [6]; 29.1% in the assay filed under Homo sapiens; -0.546% in [7]; -1.24% in [8]; -3.05% in [9].

`O=C(N1CCOCC1)[C@@]12CCO[C@@H]1CCN(CC1CCCCC1)C2`: the Percent Effect is -4.88% in assay [1]; -1.33% in [2]; 2.35% in assay [3]; -2.81% in assay [4]; -5.3% in the assay on Trypanosoma cruzi; -10% in assay [5]. In addition, the Percent Effect in assay [6] was 7.58%; in the assay filed under Homo sapiens, 12.3%; in assay [7], -3.17%; in assay [8], -10.3%; in assay [9], -2.92%.

Take `CC(C)c1nc(C2CCCN2C(=O)c2cnc[nH]2)no1` (stereo unspecified): the Percent Effect in assay [1] was -7.47%; in assay [2], 8.11%; in [3], 3.18%; in [4], 5.28%; with Trypanosoma cruzi, -6.96%; in assay [5], 0.554%. Moreover, the Percent Effect in assay [6] is -5.75%; in the assay listed under Homo sapiens it was 23.2%; in [7], 0%; in [8] it was 1.22%; in [9], 4.79%.

Take `O=C(c1cccnc1-n1cncn1)N1CCc2ccccc2C1`: the Percent Effect in assay [1] is -1.58%; in assay [2], 16.2%; in assay [3], -4%; in assay [4], 13.4%; in the assay with Trypanosoma cruzi it was 4.25%; in assay [5] it was 1.91%. Besides, the Percent Effect in [6] is 8.1%; in the assay filed under Homo sapiens, 4.11%; in [7], 5.82%; in [8], 9.76%; in assay [9], -2.56%.

Consider `Cc1scc(C(=O)N2CCC3(CC(=O)NC3=O)C2)c1-c1ccccc1` (stereo unspecified), for which the Percent Effect in [1] is -2.27%; in assay [2], 5.41%; in [3], 3.06%; in [4] it was 1.45%; with Trypanosoma cruzi, 1.35%; in [5] it was 2.86%. The Percent Effect was 12.2% in assay [6]; 0.902% in the assay filed under Homo sapiens; 8.99% in [7]; 9.76% in [8]; -5.21% in assay [9].

Regarding `Cc1ccc(CC(=O)N2CCCC(c3nc(C)cs3)C2)cn1` (stereo unspecified), the Percent Effect was -5.58% in assay [1]; -2.7% in assay [2]; -3.92% in assay [3]; 13.4% in [4]; -0.0929% in the assay with Trypanosoma cruzi; -0.554% in assay [5]. Also, the Percent Effect in assay [6] is 0.539%; in the assay listed under Homo sapiens, -13.1%; in assay [7] it was 0.99%; in assay [8], -6.1%; in assay [9], 7.44%.

These data come from ChEMBL document CHEMBL3988442, “University of Dundee, Small-Polar-MMV Screening Library” (2021).
